# Calls of active or inactive are those of the source.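 The calls were made as follows, unless noted: active = inhibition of the reporter signal at or above 50%; inactive = inhibition below 50%.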
# Test: inhibitors of Sendai virus-induced IRF3 signaling, primary screen, TLR/RLR signaling modifier project, cell-based, Sendai virus stimulus, luciferase, 10K MLSCN set (AID 602276;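 active = inhibition at or above 50% at 10 µM; inactive = inhibition below 50%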;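 also: firefly luciferase from ISG56 promoter only with Renilla not read in this screen; 0% = Sendai virus plus DMSO and 100% = medium plus DMSO without virus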)
# Conditions: HEK293 RL24 IRF3 luciferase reporter, at 10 µM, active compounds read high
row,SMILES,inhibition
1,COC(=O)Nc1ccc(S(=O)(=O)N2CCCCCC2)cc1,17.1% (inactive)
2,Cc1cc(=O)c2n(Cc3ccccc3Cl)nc[n+]2[nH]1,5.55% (inactive)
3,Cn1c(=O)[nH]c(=O)c2c1nc(Br)n2CCCSc1nc2ccccc2o1,17.2% (inactive)
4,Cc1ccc(C(=O)Nc2c(C(=O)N3CCOCC3)cnn2-c2ccccc2)cc1,14% (inactive)
5,COc1ccc(C(=O)NCCC(C)C)cc1S(=O)(=O)N1CCOCC1,17.2% (inactive)
6,O=C(NC1=NCCS1)c1ccc2c(c1)C(=O)N(Cc1ccco1)C2=O,19.1% (inactive)
7,CCN(C(=O)c1cccs1)c1nnc(-c2ccncc2)s1,-7.04% (inactive)
8,O=C(c1nn2cccnc2c1Cl)N1CCN(c2ccccc2)CC1,11.4% (inactive)
9,CC12CCC(C(=O)N3CCN(C(=O)C45CCC(C)(C(=O)O4)C5(C)C)CC3)(OC1=O)C2(C)C,-54.1% (inactive)
10,CSc1nnc(-c2ccccc2)n1C,16.8% (inactive)
11,O=C(COC(=O)c1ccccc1C(=O)c1ccccc1)c1ccco1,-5.98% (inactive)
12,CN(CC(=O)Nc1cccnc1)S(=O)(=O)c1cc(Cl)ccc1Cl,-8.87% (inactive)
13,O=C(CSc1n[nH]c(=O)[nH]c1=O)c1ccccc1,1.37% (inactive)
14,O=C(NCCCN1CCN(c2cccc(Cl)c2)CC1)c1ccc(N2CCCC2=O)cc1,10.3% (inactive)
15,CCN1C(=O)/C(=C/N(C)c2ccccc2)OC1=S,-11.5% (inactive)
16,Cc1nnc(SCC(=O)NCc2ccc3c(c2)OCO3)s1,5.5% (inactive)
17,Cc1cccc(NC(=O)CCCCCN2C(=O)c3ccccc3C2=O)n1,15.6% (inactive)
18,COc1ccc(-n2nc3cc(C)c(N)c(Br)c3n2)cc1,-10.7% (inactive)
19,Cc1ccc(S(=O)(=O)N(CC(=O)N2CCC(C(N)=O)CC2)Cc2ccc(F)cc2)cc1,10.4% (inactive)
20,Cc1ccc(-n2c(C)cc3c2CCCC3=O)cc1,5.45% (inactive)
21,CC1CCCCC1NC(=O)COc1ccc(-n2cnnn2)cc1 (stereo not drawn),6.84% (inactive)
22,CSc1ccccc1NC(=O)CN(c1ccccc1)S(=O)(=O)N(C)C,15.6% (inactive)
23,O=C(C1CCCO1)N1CCN(S(=O)(=O)c2ccccc2)CC1 (stereo not drawn),12.6% (inactive)
24,O=C(Nc1ccc2oc(=O)ccc2c1)c1cccnc1,6.9% (inactive)

# Test: inhibitors of poly I:C-induced TLR3 signaling, primary screen, cell-based, poly I:C stimulus, luciferase, 10K MLSCN set (AID 602277)
# Conditions: HEK293-TLR3 RL24 IRF3 luciferase reporter, at 10 µM, active compounds read high
row,SMILES,inhibition
1,O=C1CCC(C(=O)N(Cc2ccco2)C2(C(=O)NC3CCCC3)CCCCC2)N1 (stereo not drawn),13.4% (inactive)
2,O=C(NC1CCCCCCC1)C1CCN(c2nc3ccccc3o2)CC1,-11.1% (inactive)
3,COc1ccccc1N1CCN(c2cc(N3CCCC3)nc(C)n2)CC1,1.07% (inactive)
4,CCN(CC(=O)Nc1ccc2c(c1)OCCO2)Cc1cc(=O)oc2cc(C)c(C)cc12,16.9% (inactive)
5,Cc1ccc2cc(C(c3nnnn3C3CCCC3)N3CCN(c4ccc(F)cc4)CC3)c(=O)[nH]c2c1 (stereo not drawn),34.2% (inactive)
6,COc1ccccc1N1CCN(C(=O)c2cc(-c3ccc(Cl)c(Cl)c3)on2)CC1,-2.55% (inactive)
7,COC(=O)c1sc(S(=O)(=O)N2CCN(c3ccccc3)CC2)c(C(=O)OC)c1C,22.7% (inactive)
8,Cc1cc(NC(=O)CSc2nc(C3CCCCC3)nc3ccccc23)no1,15.3% (inactive)
9,COc1ccc(Cl)c(NC(=O)NCCN2CCN(c3ccccc3)CC2)c1,23.5% (inactive)
10,Cc1ccc(S(=O)(=O)N2CCN(C(=O)N3CCOCC3)C2c2ccc(N(C)C)cc2)cc1 (stereo not drawn),8.2% (inactive)
11,CCOC(=O)c1c(N)c(C#N)nn1-c1ccccc1C(=O)OC,20.2% (inactive)
12,Cc1cc(C)n(C(C)n2nc(C)cc2C)n1,12.7% (inactive)
13,CCCCCCn1c(CN2CCCC(C)C2)nc2c1c(=O)n(C)c(=O)n2C (stereo not drawn),9.02% (inactive)
14,Cc1cccc(NC(=O)c2ccc(S(=O)(=O)N(C)C)cc2)n1,-45.9% (inactive)
15,Cn1cnnc1Sc1nc2c(c(=O)n(C)c(=O)n2C)n1Cc1ccccc1Cl,21.9% (inactive)
16,COC(=O)Nc1ccc(S(=O)(=O)N2CCCCCC2)cc1,19.7% (inactive)
17,Cc1cc(=O)c2n(Cc3ccccc3Cl)nc[n+]2[nH]1,8.5% (inactive)
18,Cn1c(=O)[nH]c(=O)c2c1nc(Br)n2CCCSc1nc2ccccc2o1,9.4% (inactive)
19,Cc1ccc(C(=O)Nc2c(C(=O)N3CCOCC3)cnn2-c2ccccc2)cc1,15.4% (inactive)
20,COc1ccc(C(=O)NCCC(C)C)cc1S(=O)(=O)N1CCOCC1,19.8% (inactive)

row,SMILES,inhibition
1,O=C(NC1=NCCS1)c1ccc2c(c1)C(=O)N(Cc1ccco1)C2=O,24.4% (inactive)
2,CCN(C(=O)c1cccs1)c1nnc(-c2ccncc2)s1,-41.1% (inactive)
3,O=C(c1nn2cccnc2c1Cl)N1CCN(c2ccccc2)CC1,1.58% (inactive)
4,CC12CCC(C(=O)N3CCN(C(=O)C45CCC(C)(C(=O)O4)C5(C)C)CC3)(OC1=O)C2(C)C,99.3% (active)
5,CSc1nnc(-c2ccccc2)n1C,17.4% (inactive)
6,O=C(COC(=O)c1ccccc1C(=O)c1ccccc1)c1ccco1,2.21% (inactive)
7,CN(CC(=O)Nc1cccnc1)S(=O)(=O)c1cc(Cl)ccc1Cl,-13.1% (inactive)
8,O=C(CSc1n[nH]c(=O)[nH]c1=O)c1ccccc1,0.379% (inactive)
9,O=C(NCCCN1CCN(c2cccc(Cl)c2)CC1)c1ccc(N2CCCC2=O)cc1,0.162% (inactive)
10,CCN1C(=O)/C(=C/N(C)c2ccccc2)OC1=S,-64.8% (inactive)
11,Cc1nnc(SCC(=O)NCc2ccc3c(c2)OCO3)s1,11.6% (inactive)
12,Cc1cccc(NC(=O)CCCCCN2C(=O)c3ccccc3C2=O)n1,15.2% (inactive)
13,COc1ccc(-n2nc3cc(C)c(N)c(Br)c3n2)cc1,-36.5% (inactive)
14,Cc1ccc(S(=O)(=O)N(CC(=O)N2CCC(C(N)=O)CC2)Cc2ccc(F)cc2)cc1,15.9% (inactive)
15,Cc1ccc(-n2c(C)cc3c2CCCC3=O)cc1,8.48% (inactive)
16,CC1CCCCC1NC(=O)COc1ccc(-n2cnnn2)cc1 (stereo not drawn),25.1% (inactive)
17,CSc1ccccc1NC(=O)CN(c1ccccc1)S(=O)(=O)N(C)C,20.5% (inactive)
18,O=C(C1CCCO1)N1CCN(S(=O)(=O)c2ccccc2)CC1 (stereo not drawn),12.9% (inactive)
19,O=C(Nc1ccc2oc(=O)ccc2c1)c1cccnc1,0.246% (inactive)

# Source: PubChem BioAssay
